# According to the supplement of paper PMC11732987, “Enantioselective OTUD7B fragment discovery through chemoproteomics screening and high-throughput optimisation” (Communications Chemistry, 2025):
# Values without a mark were called inactive.
# Key:
# Test in all cases: log2 ratio of Biotin-Ahx-Ub-VS probe labelling (fragment/DMSO); higher = less target engagement (more negative = stronger competition), active = hit call of the paper (q ≤ 0.05, log2 ratio ≤ -1)
# Details in all cases: compound concentration: 200 uM; treatment time: 3 h
# USP19 = biological target: T1, USP19 (UniProt O94966)
# T1 sequence (whole entry): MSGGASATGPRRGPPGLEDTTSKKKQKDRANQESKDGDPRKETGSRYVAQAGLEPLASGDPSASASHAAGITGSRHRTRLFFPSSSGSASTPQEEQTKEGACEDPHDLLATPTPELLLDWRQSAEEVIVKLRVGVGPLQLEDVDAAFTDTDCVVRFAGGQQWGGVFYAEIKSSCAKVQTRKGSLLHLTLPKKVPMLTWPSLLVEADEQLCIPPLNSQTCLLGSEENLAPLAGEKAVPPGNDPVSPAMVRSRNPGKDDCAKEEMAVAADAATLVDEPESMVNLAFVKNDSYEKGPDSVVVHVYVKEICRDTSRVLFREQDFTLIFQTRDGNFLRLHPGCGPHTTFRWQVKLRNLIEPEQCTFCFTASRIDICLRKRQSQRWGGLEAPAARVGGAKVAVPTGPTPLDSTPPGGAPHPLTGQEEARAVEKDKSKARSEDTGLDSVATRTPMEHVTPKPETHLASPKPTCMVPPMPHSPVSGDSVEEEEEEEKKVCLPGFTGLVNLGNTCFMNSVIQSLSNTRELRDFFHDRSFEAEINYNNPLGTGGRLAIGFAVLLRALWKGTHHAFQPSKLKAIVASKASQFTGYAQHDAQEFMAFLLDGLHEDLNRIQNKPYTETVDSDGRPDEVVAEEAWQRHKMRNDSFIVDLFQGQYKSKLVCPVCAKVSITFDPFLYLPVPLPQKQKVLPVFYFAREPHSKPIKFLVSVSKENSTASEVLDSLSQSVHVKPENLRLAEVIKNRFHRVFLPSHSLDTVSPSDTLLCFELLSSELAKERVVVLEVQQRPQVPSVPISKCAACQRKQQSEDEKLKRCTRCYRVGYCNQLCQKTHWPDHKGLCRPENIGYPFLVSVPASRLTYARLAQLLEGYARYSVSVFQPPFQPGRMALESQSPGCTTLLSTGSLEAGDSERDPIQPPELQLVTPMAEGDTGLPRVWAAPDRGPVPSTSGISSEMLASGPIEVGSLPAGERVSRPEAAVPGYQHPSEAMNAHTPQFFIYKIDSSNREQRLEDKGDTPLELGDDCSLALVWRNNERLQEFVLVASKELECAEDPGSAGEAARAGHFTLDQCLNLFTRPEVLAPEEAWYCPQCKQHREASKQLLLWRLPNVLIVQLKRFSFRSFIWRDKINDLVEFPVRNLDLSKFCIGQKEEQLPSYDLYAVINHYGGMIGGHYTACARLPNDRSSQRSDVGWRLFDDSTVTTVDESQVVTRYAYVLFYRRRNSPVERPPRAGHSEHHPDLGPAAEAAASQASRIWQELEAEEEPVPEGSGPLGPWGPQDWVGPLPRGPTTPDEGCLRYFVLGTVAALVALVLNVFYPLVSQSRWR
# How it was run: (§1)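 The table lists average log2 ratios of fragment over vehicle, from an unpaired t-test on global-median-normalised Spectronaut label-free quantities. Proteins with ≥2 unique peptides were used. Samples were HEK293T lysate (495 µg) treated in triplicate with fragment at 200 µM or vehicle for 3 h, then with Biotin-Ahx-Ub-VS (0.5 µM final) for 1 h, with labelled DUBs NeutrAvidin-enriched and run by diaPASEF LC-MS/MS.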
# USP22 = biological target: T2, USP22 (UniProt Q9UPT9)
# T2 sequence (whole entry): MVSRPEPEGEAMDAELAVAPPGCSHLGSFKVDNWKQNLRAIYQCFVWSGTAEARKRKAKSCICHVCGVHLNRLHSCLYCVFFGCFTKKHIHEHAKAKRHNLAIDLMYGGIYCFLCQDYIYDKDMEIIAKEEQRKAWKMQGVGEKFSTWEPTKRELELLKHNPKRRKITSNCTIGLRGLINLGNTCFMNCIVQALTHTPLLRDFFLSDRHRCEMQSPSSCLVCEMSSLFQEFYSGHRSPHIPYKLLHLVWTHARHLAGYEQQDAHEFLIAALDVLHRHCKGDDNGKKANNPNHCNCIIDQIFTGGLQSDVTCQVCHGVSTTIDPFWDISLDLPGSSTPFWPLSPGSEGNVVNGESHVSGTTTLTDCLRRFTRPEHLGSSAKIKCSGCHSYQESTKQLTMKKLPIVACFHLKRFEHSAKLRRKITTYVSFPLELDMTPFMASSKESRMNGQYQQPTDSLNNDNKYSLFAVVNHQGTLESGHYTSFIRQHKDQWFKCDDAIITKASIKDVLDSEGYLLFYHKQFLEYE
# How it was run: as §1
# USP24 = USP24 (UniProt Q9UPU5)
# Sequence of USP24 (Q9UPU5 whole entry): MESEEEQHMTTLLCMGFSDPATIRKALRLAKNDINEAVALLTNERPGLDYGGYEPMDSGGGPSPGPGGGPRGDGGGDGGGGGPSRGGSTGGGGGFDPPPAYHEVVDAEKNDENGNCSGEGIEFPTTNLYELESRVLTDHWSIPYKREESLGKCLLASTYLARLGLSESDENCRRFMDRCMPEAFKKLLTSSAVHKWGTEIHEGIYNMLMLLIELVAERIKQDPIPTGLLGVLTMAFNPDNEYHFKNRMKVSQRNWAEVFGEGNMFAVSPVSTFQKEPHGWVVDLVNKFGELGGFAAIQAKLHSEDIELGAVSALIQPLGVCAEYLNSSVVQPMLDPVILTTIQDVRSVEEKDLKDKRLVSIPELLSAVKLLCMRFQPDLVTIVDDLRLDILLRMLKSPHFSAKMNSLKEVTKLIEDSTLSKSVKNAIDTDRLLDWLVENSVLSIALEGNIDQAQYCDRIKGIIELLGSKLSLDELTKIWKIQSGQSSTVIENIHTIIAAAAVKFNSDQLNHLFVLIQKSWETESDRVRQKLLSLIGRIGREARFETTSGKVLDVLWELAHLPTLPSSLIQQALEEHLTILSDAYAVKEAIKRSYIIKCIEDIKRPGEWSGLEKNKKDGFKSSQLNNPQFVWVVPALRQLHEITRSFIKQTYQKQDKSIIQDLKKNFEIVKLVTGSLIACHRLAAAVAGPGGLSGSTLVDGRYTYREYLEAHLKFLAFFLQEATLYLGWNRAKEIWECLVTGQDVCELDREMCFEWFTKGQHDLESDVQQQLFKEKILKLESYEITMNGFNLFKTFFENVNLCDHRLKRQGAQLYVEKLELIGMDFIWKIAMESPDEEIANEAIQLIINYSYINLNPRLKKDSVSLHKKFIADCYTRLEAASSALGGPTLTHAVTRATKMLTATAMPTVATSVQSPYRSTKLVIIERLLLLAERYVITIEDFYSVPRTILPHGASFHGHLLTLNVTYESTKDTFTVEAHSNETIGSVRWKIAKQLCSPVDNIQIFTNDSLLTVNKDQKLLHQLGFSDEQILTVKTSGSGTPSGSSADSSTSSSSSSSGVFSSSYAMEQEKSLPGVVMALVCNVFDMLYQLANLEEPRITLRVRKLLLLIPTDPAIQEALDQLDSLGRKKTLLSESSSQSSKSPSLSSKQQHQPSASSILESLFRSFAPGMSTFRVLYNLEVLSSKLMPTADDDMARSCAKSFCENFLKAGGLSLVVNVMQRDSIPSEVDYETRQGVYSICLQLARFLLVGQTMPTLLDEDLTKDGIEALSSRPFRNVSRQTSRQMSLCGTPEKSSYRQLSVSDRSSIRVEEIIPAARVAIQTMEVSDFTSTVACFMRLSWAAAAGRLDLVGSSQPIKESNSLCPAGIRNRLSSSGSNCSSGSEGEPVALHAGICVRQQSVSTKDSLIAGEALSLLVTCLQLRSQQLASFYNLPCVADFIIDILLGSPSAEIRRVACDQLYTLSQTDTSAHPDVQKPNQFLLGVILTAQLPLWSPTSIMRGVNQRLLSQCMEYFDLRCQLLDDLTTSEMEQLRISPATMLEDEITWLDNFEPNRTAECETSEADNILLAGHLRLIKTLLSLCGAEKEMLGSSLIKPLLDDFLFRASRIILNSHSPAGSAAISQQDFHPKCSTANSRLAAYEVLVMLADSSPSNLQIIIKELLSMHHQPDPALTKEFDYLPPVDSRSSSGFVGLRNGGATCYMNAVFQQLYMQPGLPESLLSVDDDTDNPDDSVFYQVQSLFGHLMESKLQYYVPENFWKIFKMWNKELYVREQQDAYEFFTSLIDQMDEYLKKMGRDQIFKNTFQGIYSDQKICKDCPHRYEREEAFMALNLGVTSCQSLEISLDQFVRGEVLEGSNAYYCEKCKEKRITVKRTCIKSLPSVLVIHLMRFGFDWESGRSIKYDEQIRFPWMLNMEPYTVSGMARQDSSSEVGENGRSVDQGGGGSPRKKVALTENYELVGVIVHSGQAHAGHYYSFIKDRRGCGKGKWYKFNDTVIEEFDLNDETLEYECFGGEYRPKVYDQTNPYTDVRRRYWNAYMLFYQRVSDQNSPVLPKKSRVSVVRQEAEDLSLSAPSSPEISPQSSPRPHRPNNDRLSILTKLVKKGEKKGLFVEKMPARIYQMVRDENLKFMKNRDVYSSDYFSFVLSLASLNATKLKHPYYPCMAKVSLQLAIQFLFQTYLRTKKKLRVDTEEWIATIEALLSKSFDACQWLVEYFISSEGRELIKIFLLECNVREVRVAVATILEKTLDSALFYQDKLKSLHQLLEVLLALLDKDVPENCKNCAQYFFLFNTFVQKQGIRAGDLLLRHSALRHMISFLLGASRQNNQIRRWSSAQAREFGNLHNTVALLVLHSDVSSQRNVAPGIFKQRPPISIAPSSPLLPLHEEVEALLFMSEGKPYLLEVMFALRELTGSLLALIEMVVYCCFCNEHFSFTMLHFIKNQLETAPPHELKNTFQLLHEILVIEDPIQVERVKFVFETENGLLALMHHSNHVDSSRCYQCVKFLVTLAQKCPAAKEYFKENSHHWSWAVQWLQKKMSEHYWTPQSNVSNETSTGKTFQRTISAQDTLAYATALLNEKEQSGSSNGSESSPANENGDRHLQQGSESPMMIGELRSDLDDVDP
# How it was run: as §1
# USP25 = biological target: T3, USP25 (UniProt Q9UHP3)
# T3 sequence (whole entry): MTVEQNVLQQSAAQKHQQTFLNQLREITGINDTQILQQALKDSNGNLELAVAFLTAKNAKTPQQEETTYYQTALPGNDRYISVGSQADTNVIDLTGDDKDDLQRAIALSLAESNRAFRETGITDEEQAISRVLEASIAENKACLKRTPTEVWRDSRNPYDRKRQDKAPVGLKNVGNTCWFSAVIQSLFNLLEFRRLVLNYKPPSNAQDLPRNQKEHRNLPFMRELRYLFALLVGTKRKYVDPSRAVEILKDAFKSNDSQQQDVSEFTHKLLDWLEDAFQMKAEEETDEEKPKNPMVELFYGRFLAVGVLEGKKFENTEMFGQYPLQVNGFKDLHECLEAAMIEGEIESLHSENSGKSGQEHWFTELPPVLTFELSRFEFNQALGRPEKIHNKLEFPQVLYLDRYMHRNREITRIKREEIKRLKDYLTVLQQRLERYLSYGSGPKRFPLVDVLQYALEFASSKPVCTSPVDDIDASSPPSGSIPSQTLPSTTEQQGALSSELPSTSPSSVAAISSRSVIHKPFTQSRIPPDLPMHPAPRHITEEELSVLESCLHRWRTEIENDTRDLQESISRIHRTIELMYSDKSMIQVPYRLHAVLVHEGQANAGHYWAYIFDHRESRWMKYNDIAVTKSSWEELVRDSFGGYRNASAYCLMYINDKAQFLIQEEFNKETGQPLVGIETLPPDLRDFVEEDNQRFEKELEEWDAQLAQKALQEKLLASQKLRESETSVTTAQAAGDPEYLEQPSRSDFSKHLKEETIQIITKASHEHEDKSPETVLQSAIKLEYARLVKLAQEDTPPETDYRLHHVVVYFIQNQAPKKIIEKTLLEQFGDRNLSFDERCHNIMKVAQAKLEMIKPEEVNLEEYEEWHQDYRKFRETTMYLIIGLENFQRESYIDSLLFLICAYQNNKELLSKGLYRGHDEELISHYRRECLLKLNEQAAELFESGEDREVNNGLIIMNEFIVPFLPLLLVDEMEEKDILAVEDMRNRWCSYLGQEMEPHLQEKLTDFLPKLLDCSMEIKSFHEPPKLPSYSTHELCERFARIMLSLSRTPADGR
# How it was run: as §1
# USP28 = biological target: T4, USP28 (UniProt Q96RU2)
# T4 sequence (whole entry): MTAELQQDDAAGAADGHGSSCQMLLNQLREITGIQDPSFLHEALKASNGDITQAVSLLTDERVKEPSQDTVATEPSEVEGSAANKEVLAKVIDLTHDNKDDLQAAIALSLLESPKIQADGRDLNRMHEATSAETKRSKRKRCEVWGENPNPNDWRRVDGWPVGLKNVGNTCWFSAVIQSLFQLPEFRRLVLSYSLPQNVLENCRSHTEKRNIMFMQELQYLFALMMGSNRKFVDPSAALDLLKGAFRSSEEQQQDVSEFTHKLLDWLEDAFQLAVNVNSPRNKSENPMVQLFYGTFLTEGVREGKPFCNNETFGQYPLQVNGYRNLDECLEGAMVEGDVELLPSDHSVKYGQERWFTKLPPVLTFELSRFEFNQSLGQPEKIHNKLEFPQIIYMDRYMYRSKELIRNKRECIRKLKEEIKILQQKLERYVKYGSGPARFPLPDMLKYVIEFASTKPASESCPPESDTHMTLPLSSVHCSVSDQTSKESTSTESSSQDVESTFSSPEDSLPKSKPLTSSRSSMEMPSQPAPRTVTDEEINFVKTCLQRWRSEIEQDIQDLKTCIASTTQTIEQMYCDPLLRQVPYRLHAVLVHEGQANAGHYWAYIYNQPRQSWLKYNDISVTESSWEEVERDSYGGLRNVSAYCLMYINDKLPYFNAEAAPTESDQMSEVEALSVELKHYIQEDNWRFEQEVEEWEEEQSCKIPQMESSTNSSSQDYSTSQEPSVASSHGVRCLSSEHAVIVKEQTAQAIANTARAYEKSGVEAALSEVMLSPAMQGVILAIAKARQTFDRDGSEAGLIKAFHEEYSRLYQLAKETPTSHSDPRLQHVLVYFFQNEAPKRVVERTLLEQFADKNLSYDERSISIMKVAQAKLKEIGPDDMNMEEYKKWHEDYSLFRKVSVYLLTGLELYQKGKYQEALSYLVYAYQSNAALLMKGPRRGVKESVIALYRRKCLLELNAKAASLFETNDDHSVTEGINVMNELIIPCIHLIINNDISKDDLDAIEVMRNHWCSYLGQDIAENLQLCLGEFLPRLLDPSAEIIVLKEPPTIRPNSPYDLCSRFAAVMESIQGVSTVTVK
# How it was run: as §1
smiles,measurement,setting,value
O=C(CCl)N1CC=C(c2c[nH]c3ccccc23)CC1,log2 ratio of Biotin-Ahx-Ub-VS probe labelling,USP19,-1.72 (active)
same,log2 ratio of Biotin-Ahx-Ub-VS probe labelling,USP22,-0.57
same,log2 ratio of Biotin-Ahx-Ub-VS probe labelling,USP24,-1.48 (active)
same,log2 ratio of Biotin-Ahx-Ub-VS probe labelling,USP25,-0.457
same,log2 ratio of Biotin-Ahx-Ub-VS probe labelling,USP28,-1.1 (active)
